# AmpC det inh – blocks E. coli AmpC beta-lactamase in presence of detergent; P00811; purified AmpC, nitrocefin hydrolysis with detergent; AID 584; Potency, µM (series often up to 28.7 µM), without a hit: at the highest dose activity change, negative = inhibition; actives 0.09% (n = 71,000); active means well fitted curve in the direction sought with a large enough effect; inconclusive means small, poorly fitted or top-dose-only effect; further: on the % scale 0 is the no-effect control and ±100 the full control effect
# Target sequence (P00811 whole entry, looked up): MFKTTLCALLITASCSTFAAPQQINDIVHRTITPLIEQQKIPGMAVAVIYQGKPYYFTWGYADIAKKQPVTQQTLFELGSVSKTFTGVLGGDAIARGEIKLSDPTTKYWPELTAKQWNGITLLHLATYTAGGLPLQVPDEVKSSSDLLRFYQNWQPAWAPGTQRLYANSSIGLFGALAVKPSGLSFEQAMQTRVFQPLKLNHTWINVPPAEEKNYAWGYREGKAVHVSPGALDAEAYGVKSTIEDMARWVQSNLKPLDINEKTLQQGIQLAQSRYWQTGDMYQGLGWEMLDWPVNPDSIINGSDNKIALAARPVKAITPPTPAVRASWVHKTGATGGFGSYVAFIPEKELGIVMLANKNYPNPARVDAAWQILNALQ
#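 E. coli AmpC (5.3 nM) in 20 mM phosphate pH 7.0 with 0.01% Triton X-100, preincubated 15 min RT with compound; nitrocefin (2 uL of 800 uM stock) hydrolysis followed by 480 nm absorbance every 20 s over 4 min.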
# SmPrx2 inh – Schistosoma mansoni Prx2 inhibition. Potency, µM. AID 448. actives 0.07% (n = 65,000). S. mansoni Prx2 activity coupled to TGR/GSH (TGR is thioredoxin glutathione reductase), NADPH fluorescence loss, qHTS
#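 Purified S. mansoni TGR and Prx2 in pH 7.4 phosphate buffer with EDTA and Tween-20 were preincubated with compounds for 15 min. Further NADPH/GSH was added, then a 2.5 mM H2O2 aliquot initiated turnover, followed kinetically by NADPH fluorescence.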
# Anthrax LT inh – inhibitors of anthrax lethal toxin internalization; AID 912; Cells, anthrax lethal toxin internalization, FRET ratio (460/530); actives 0.67% (n = 70,000); Potency, µM (highest dose often 40 µM), inactives show top-dose activity change, negative = inhibition, hits mostly inhibitors; further: on the % scale 0 is the no-effect control and ±100 the full control effect; nearly all actives have a fitted effect of over 50% in size
# AmpC inh no det – AmpC beta-lactamase inhibition, detergent-free assay. P00811. AmpC nitrocefin hydrolysis, absorbance 480 nm, no detergent. Potency, µM (series often up to 28.7 µM), for inactives: at the top dose activity change, negative = inhibition. actives 1.8% (n = 71,000). AID 585; further: % of control where 0% means no effect
#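 AmpC, 20 mM phosphate pH 7.0; 15 min cpd preinc, RT; start with nitrocefin (800 uM stock); A480 kinetic read, 20 s intervals, 4 min. No-enzyme wells = negative control.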
# * hit, by the source's call; u = inconclusive; x = no result shown; [ ] = another dose, or the depositor's remark. Rows were chosen to be rich in hits. Some 2.4% of all compounds tested hit in one or more screens of this group. Unless noted, the call rests on the fitted dose curve. Potency means the concentration at half of the fitted maximal effect.
SMILES,AmpC det inh,SmPrx2 inh,Anthrax LT inh,AmpC inh no det
COc1ccc(CNC(=O)c2cc(-c3ccc(OC)c(OC)c3)on2)cc1,-2%,>57,5%,25%
O=C(CSc1nnc(Cc2csc(Nc3cccc(Cl)c3)n2)o1)N1CCc2ccccc21,1%,>57,-26%,13µM*
CC(C)(N)C(=O)N[C@@H]1C(=O)N2[C@@H]1SC(C)(C)[C@H]2C(=O)O,1.3µM*,>57,-3%[8 µM],0.5µM*
O=C(Cc1ccc(Br)cc1)c1ccc(O)cc1O,5%,x,0%,0%
CCOC(=O)c1nnc2ccnn2c1N,2%,>57,u,-14%
Clc1ccc(-n2nnnc2Sc2ncnc3sccc23)cc1,-5%,u,6.3µM*,-8%
CCOC(=O)N1CCN(c2c(Nc3ccc4c(c3)OCCO4)c(=O)c2=O)CC1,13%,>57,u,4µM*[single pt active]
O=C(NCc1ccc2c(c1)OCO2)C1CCC(CNc2c(N3CCCCC3)c(=O)c2=O)CC1 (stereo not drawn),11%,>57,u,4µM*[single pt active]
O=C(COc1ccccc1F)c1ccc(O)cc1O,5%,x,-26%,-14%
CN(CCNC(=O)c1cc2c(=O)n(C)c3ccccc3c2n1C)Cc1ccccc1,6%,>57,3.2µM*,120%
CCC(C)Sc1nnc(Cc2cc(=O)[nH]c(=O)[nH]2)n1-c1ccc(OC)cc1 (stereo not drawn),13%,>57,-12%,3.2µM*[single pt active]
Cn1c(Cn2c(=O)sc3ccccc32)nnc1SCC(=O)N1CCCC1,27%,>57,29%,4µM*[single pt active]
CC1(N2CCCCC2)CC2(O)C(=[N+]1[O-])CCC/C2=N\O (stereo not drawn),7%,>57,-18%,-18%
O=C(NCc1ccccc1Cl)C1CCN(C(=O)c2sccc2-n2cccc2)CC1,4%,>57,13µM*,25%
CCOC(=O)c1sc(N)nc1-c1ccccc1,10%,>57,-1%,-10%
O=C(COC(=O)Cc1ccc(S(=O)(=O)N2CCCCC2)s1)Nc1ccc2c(c1)OCO2,11%,>57,-9%,13µM*
Cc1[nH]nc2c1C1(CCC(c3ccccc3)CC1)C(C#N)=C(N)O2 (stereo not drawn),-2%,>57,-4%,-5%
COC(=O)c1nc2n(n1)C(c1cccc(Cl)c1)C1=C(CCCC1=O)N2 (stereo not drawn),11%,>57,-4%,4µM*[single pt active]
CCCCn1c(=S)[nH]c2c(oc3ccc(Cl)cc32)c1=O,1%,>57,22%,6.3µM*
CCOC(=O)Cc1csc(NC(=O)c2c(-c3ccccc3)noc2C)n1,-3%,x,0%,24%
COc1cc(NC(=O)c2cc(CC(C)C)on2)c(OC)cc1Cl,10%,>57,u,4µM*[single pt active]
CCC(C)NC(=O)CS(=O)Cc1nc(-c2cccc(OC)c2)oc1C (stereo not drawn),12%,>57,-5%,4µM*[single pt active]
O=C(Nc1nc(-c2ccc(S(=O)(=O)N3CCCC3)cc2)cs1)c1cccs1,-1%,>57,-26%,-12%
O=c1cc(O)cc(/C=C\c2ccc(O)c(O)c2)o1,-3%,>57,-1%,6.3µM*
Cc1ccc(S(=O)(=O)C2(C(=O)Nc3nccs3)CC2)cc1,12%,>57,-5%,4µM*[single pt active]
SMILES,AmpC det inh,SmPrx2 inh,Anthrax LT inh,AmpC inh no det
c1ccc(Cn2nnnc2C(c2ccccc2)N2CCN(c3nc4ccccc4s3)CC2)cc1 (stereo not drawn),25%,>57,-9%,2%
CCOC(=O)SC1=N/C(=C\c2ccc(N(C)C)cc2)C(=O)S1,5µM*,>57,-4%,16µM*
COc1cccc(C2CC(c3ccccc3)Nc3ncnn32)c1 (stereo not drawn),-1%,>57,-29%,23%
COc1cccc(OC)c1C(=O)Nc1c(C)n(C)n(-c2ccccc2)c1=O,1%,>57,-10%,4%
Cc1n[nH]c(C)c1S(=O)(=O)N(CC(=O)N1CCc2ccccc21)c1ccc(C(C)C)cc1,11%,>57,6%,4µM*[single pt active]
Cc1ccc(C(=O)Nc2ccc(N3CCOCC3)cc2)cc1,-1%,x,-3%,1%
CC1(C(=O)NC2CCCC2)CCC(=O)N1Cc1cccs1 (stereo not drawn),-5%,>57,2%,-3%
O=c1[nH]cnc2scc(-c3cccs3)c12,-3%,>57,x,-10%
Cc1cccc(-n2nc3c(c2NC(=O)c2ccc(Br)o2)CSC3)c1,0%,>57,u,10µM*
N#Cc1c(C(F)(F)F)cc(C2CC2)[nH]c1=O,15%,>57,-11%,4µM*[single pt active]
COCCCNC(=O)c1cc2c(-c3ccc(Cl)cc3)nn(C)c2s1,6%,>57,-14%,143%
C=C(C)COc1ccc(-c2[nH]ncc2Oc2cccc(OC)c2)c(O)c1,3%,u,u,10µM*
O=C(NCCN1C(=O)C2C3C=CC(C3)C2C1=O)Nc1ccccc1O (stereo not drawn),14%,>57,-6%,4µM*[single pt active]
CNc1nc(-c2cccc(NS(C)(=O)=O)c2)nc2ccccc12,14%,>57,4%,2%
CC(C)(C)C(=O)[C@@H]1[C@@H]2C(=O)N(c3ccc4c(c3)OCCO4)C(=O)[C@@H]2C2c3ccccc3C=CN21 (stereo partly drawn),-14%,>57,1.3µM*,19%
O=C1CC(c2ccccc2)CC(O)=C1C=NCCCO (stereo not drawn),10%,x,-5%,5%
COc1ccc(C2CC(=O)c3cnc(NC(=O)c4ccccc4)nc3C2)cc1OC (stereo not drawn),9%,>57,-25%,4µM*[single pt active]
c1ccc(-n2nnnc2Oc2ccc(-n3ccnc3)cc2)cc1,-2%,>57,-2%,14%
O=C(O)CCc1ccc(-c2ccc(F)cc2)n1CCC(=O)O,-2%,>57,x,3%
CCCC[C@@H]1C[C@H]1[C@@H](NP(=O)(c1ccccc1)c1ccccc1)c1ccccc1OC,15%,x,13µM*,8%
O=C(NCCN1C(=O)C2C3C=CC(C3)C2C1=O)Nc1cccnc1 (stereo not drawn),14%,>57,u,4µM*[single pt active]
CN=C(Nc1cc(C)nn1CCC#N)c1ccccc1F,13%,>57,0%,0%
COc1ccc(C2=NOC(C(=O)Nc3cc(C)nn3-c3ccccc3)C2)cc1OC (stereo not drawn),15%,>57,-2%,4µM*[single pt active]
O=C(CN1CCC(n2nnc3cc(F)ccc32)CC1)NC1CC1,-3%,>57,-8%,3%
CCN(CC)c1ccc(C(=O)Nc2cccc(F)c2)cc1,3%,>57,10µM*,-21%
O=C(CSc1nnc(-c2ccccc2F)o1)OCc1ccccc1,12%,>57,3%,10%
